# Results from the supplement of paper PMC4466140.
# Assays:
# Experiment in all cases: SPOT peptide array binding signal intensity (averaged, normalized) (arbitrary units (background-subtracted, floor 0; scale differs between SH3 domains)); higher = stronger binding of the SH3 domain to the peptide
# AgAbp1 = target: AgAbp1
# Method in brief: (§1)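 GST-SH3 fusions from four yeast species, purified on glutathione Sepharose, were incubated at 10 μg/ml overnight at 4°C on membranes of synthetic 15-mer peptides in which cysteines were replaced with serines. Binding signal is the normalized, background-subtracted spot intensity averaged over replicates, in domain-specific arbitrary units.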
# AgBbc1 = target: AgBbc1
# Method in brief: as §1
# AgBem1-D1 = target: AgBem1-D1
# Method in brief: as §1
# AgBzz1-D1 = target: AgBzz1-D1
# Method in brief: as §1
# AgBzz1-D2 = target: AgBzz1-D2
# Method in brief: as §1
# AgCyk3 = target: AgCyk3
# Method in brief: as §1
# AgFus1 = target: AgFus1
# Method in brief: as §1
# AgHof1 = target: AgHof1
# Method in brief: as §1
# AgHse1 = target: AgHse1
# Method in brief: as §1
# AgLsb1 = target: AgLsb1
# Method in brief: as §1
# AgLsb4 = target: AgLsb4
# Method in brief: as §1
# AgMyo5 = target: AgMyo5
# Method in brief: as §1
# AgNbp2 = target: AgNbp2
# Method in brief: as §1
# AgRvs167 = target: AgRvs167
# Method in brief: as §1
# AgSho1 = target: AgSho1
# Method in brief: as §1
# AgSla1-D1-D2 = target: AgSla1-D1-D2
# Method in brief: as §1
# AgSla1-D3 = target: AgSla1-D3
# Method in brief: as §1
# CaAbp1-D1 = target: CaAbp1-D1
# Method in brief: as §1
# CaAbp1-D2 = target: CaAbp1-D2
# Method in brief: as §1
# CaBbc1 = target: CaBbc1
# Method in brief: as §1
# CaBem1-D1 = target: CaBem1-D1
# Method in brief: as §1
# CaBzz1-D1 = target: CaBzz1-D1
# Method in brief: as §1
# CaBzz1-D2 = target: CaBzz1-D2
# Method in brief: as §1
# CaCyk3 = target: CaCyk3
# Method in brief: as §1
# CaFus1 = target: CaFus1
# Method in brief: as §1
# CaHof1 = target: CaHof1
# Method in brief: as §1
# CaHse1 = target: CaHse1
# Method in brief: as §1
# CaLsb1 = target: CaLsb1
# Method in brief: as §1
# CaLsb4 = target: CaLsb4
# Method in brief: as §1
# CaMyo5 = target: CaMyo5
# Method in brief: as §1
# CaNbp2 = target: CaNbp2
# Method in brief: as §1
# CaRvs167 = target: CaRvs167
# Method in brief: as §1
# CaRvs167-3 = target: CaRvs167-3
# Method in brief: as §1
# CaSho1 = target: CaSho1
# Method in brief: as §1
# CaSla1-D1-D2 = target: CaSla1-D1-D2
# Method in brief: as §1
# CaSla1-D3 = target: CaSla1-D3
# Method in brief: as §1
# ScAbp1 = target: ScAbp1
# Method in brief: as §1
# ScBbc1 = target: ScBbc1
# Method in brief: as §1
# ScBem1-D1 = target: ScBem1-D1
# Method in brief: as §1
# ScBzz1-D1 = target: ScBzz1-D1
# Method in brief: as §1
# ScBzz1-D2 = target: ScBzz1-D2
# Method in brief: as §1
# ScCyk3 = target: ScCyk3
# Method in brief: as §1
# ScFus1 = target: ScFus1
# Method in brief: as §1
# ScHof1 = target: ScHof1
# Method in brief: as §1
# ScHse1 = target: ScHse1
# Method in brief: as §1
# ScLsb1 = target: ScLsb1
# Method in brief: as §1
# ScLsb2 = target: ScLsb2
# Method in brief: as §1
# ScLsb3 = target: ScLsb3
# Method in brief: as §1
# ScLsb4 = target: ScLsb4
# Method in brief: as §1
# ScMyo3 = target: ScMyo3
# Method in brief: as §1
# ScMyo5 = target: ScMyo5
# Method in brief: as §1
# ScNbp2 = target: ScNbp2
# Method in brief: as §1
# ScPex13 = target: ScPex13
# Method in brief: as §1
# ScRvs167 = target: ScRvs167
# Method in brief: as §1
# ScSho1 = target: ScSho1
# Method in brief: as §1
# ScSla1-D1-D2 = target: ScSla1-D1-D2
# Method in brief: as §1
# ScSla1-D3 = target: ScSla1-D3
# Method in brief: as §1
# SpAbp1-D1 = target: SpAbp1-D1
# Method in brief: as §1
# SpBbc1 = target: SpBbc1
# Method in brief: as §1
# SpBzz1-D1 = target: SpBzz1-D1
# Method in brief: as §1
# SpBzz1-D2 = target: SpBzz1-D2
# Method in brief: as §1
# SpCyk3 = target: SpCyk3
# Method in brief: as §1
# SpHof1 = target: SpHof1
# Method in brief: as §1
# SpHof1-2 = target: SpHof1-2
# Method in brief: as §1
# SpHof1-3 = target: SpHof1-3
# Method in brief: as §1
# SpHse1 = target: SpHse1
# Method in brief: as §1
# SpLsb1 = target: SpLsb1
# Method in brief: as §1
# SpLsb4 = target: SpLsb4
# Method in brief: as §1
# SpMyo1 = target: SpMyo1
# Method in brief: as §1
# SpNbp2 = target: SpNbp2
# Method in brief: as §1
# SpPex13 = target: SpPex13
# Method in brief: as §1
# SpRvs167 = target: SpRvs167
# Method in brief: as §1
# SpSla1-D1-D2 = target: SpSla1-D1-D2
# Method in brief: as §1
# SpSla1-D3 = target: SpSla1-D3
# Method in brief: as §1
binder,measurement,setting,value
TIRRRAPLSLLESHT,SPOT peptide array binding signal intensity,AgAbp1,77
same,SPOT peptide array binding signal intensity,AgBbc1,20
same,SPOT peptide array binding signal intensity,AgBem1-D1,46.5
same,SPOT peptide array binding signal intensity,AgBzz1-D1,46
same,SPOT peptide array binding signal intensity,AgBzz1-D2,39
same,SPOT peptide array binding signal intensity,AgCyk3,1
same,SPOT peptide array binding signal intensity,AgFus1,895
same,SPOT peptide array binding signal intensity,AgHof1,47
same,SPOT peptide array binding signal intensity,AgHse1,730
same,SPOT peptide array binding signal intensity,AgLsb1,3.5
same,SPOT peptide array binding signal intensity,AgLsb4,99.5
same,SPOT peptide array binding signal intensity,AgMyo5,≤ 0
same,SPOT peptide array binding signal intensity,AgNbp2,397
same,SPOT peptide array binding signal intensity,AgRvs167,3
same,SPOT peptide array binding signal intensity,AgSho1,36
same,SPOT peptide array binding signal intensity,AgSla1-D1-D2,32
same,SPOT peptide array binding signal intensity,AgSla1-D3,11.5
same,SPOT peptide array binding signal intensity,CaAbp1-D1,475
same,SPOT peptide array binding signal intensity,CaAbp1-D2,324
same,SPOT peptide array binding signal intensity,CaBbc1,133
same,SPOT peptide array binding signal intensity,CaBem1-D1,21.5
same,SPOT peptide array binding signal intensity,CaBzz1-D1,40
same,SPOT peptide array binding signal intensity,CaBzz1-D2,58.8
same,SPOT peptide array binding signal intensity,CaCyk3,11.5
same,SPOT peptide array binding signal intensity,CaFus1,1540
same,SPOT peptide array binding signal intensity,CaHof1,0.5
same,SPOT peptide array binding signal intensity,CaHse1,47.5
same,SPOT peptide array binding signal intensity,CaLsb1,0.5
same,SPOT peptide array binding signal intensity,CaLsb4,130
same,SPOT peptide array binding signal intensity,CaMyo5,≤ 0
same,SPOT peptide array binding signal intensity,CaNbp2,3410
same,SPOT peptide array binding signal intensity,CaRvs167,19.3
same,SPOT peptide array binding signal intensity,CaRvs167-3,28.2
same,SPOT peptide array binding signal intensity,CaSho1,608
same,SPOT peptide array binding signal intensity,CaSla1-D1-D2,133
same,SPOT peptide array binding signal intensity,CaSla1-D3,≤ 0
same,SPOT peptide array binding signal intensity,ScAbp1,97
same,SPOT peptide array binding signal intensity,ScBbc1,16.5
same,SPOT peptide array binding signal intensity,ScBem1-D1,22.5
same,SPOT peptide array binding signal intensity,ScBzz1-D1,11.5
same,SPOT peptide array binding signal intensity,ScBzz1-D2,29.5
same,SPOT peptide array binding signal intensity,ScCyk3,57.5
same,SPOT peptide array binding signal intensity,ScFus1,731
same,SPOT peptide array binding signal intensity,ScHof1,3.5
same,SPOT peptide array binding signal intensity,ScHse1,2020
same,SPOT peptide array binding signal intensity,ScLsb1,2
same,SPOT peptide array binding signal intensity,ScLsb2,≤ 0
same,SPOT peptide array binding signal intensity,ScLsb3,272
same,SPOT peptide array binding signal intensity,ScLsb4,8
same,SPOT peptide array binding signal intensity,ScMyo3,≤ 0
same,SPOT peptide array binding signal intensity,ScMyo5,1
same,SPOT peptide array binding signal intensity,ScNbp2,1320
same,SPOT peptide array binding signal intensity,ScPex13,1
same,SPOT peptide array binding signal intensity,ScRvs167,48.5
same,SPOT peptide array binding signal intensity,ScSho1,1070
same,SPOT peptide array binding signal intensity,ScSla1-D1-D2,337
same,SPOT peptide array binding signal intensity,ScSla1-D3,0.5
same,SPOT peptide array binding signal intensity,SpAbp1-D1,508
same,SPOT peptide array binding signal intensity,SpBbc1,1
same,SPOT peptide array binding signal intensity,SpBzz1-D1,106
same,SPOT peptide array binding signal intensity,SpBzz1-D2,≤ 0
same,SPOT peptide array binding signal intensity,SpCyk3,2
same,SPOT peptide array binding signal intensity,SpHof1,148
same,SPOT peptide array binding signal intensity,SpHof1-2,3.5
same,SPOT peptide array binding signal intensity,SpHof1-3,504
same,SPOT peptide array binding signal intensity,SpHse1,598
same,SPOT peptide array binding signal intensity,SpLsb1,3
same,SPOT peptide array binding signal intensity,SpLsb4,135
same,SPOT peptide array binding signal intensity,SpMyo1,≤ 0
same,SPOT peptide array binding signal intensity,SpNbp2,350
same,SPOT peptide array binding signal intensity,SpPex13,7
same,SPOT peptide array binding signal intensity,SpRvs167,6.33
same,SPOT peptide array binding signal intensity,SpSla1-D1-D2,5
same,SPOT peptide array binding signal intensity,SpSla1-D3,4.5
IFLRISINFPLNYPN,SPOT peptide array binding signal intensity,AgAbp1,76
same,SPOT peptide array binding signal intensity,AgBbc1,233
same,SPOT peptide array binding signal intensity,AgBem1-D1,952
same,SPOT peptide array binding signal intensity,AgBzz1-D1,1120
same,SPOT peptide array binding signal intensity,AgBzz1-D2,412
same,SPOT peptide array binding signal intensity,AgCyk3,52.5
same,SPOT peptide array binding signal intensity,AgFus1,4330
same,SPOT peptide array binding signal intensity,AgHof1,218
same,SPOT peptide array binding signal intensity,AgHse1,2460
same,SPOT peptide array binding signal intensity,AgLsb1,68.8
same,SPOT peptide array binding signal intensity,AgLsb4,2440
same,SPOT peptide array binding signal intensity,AgMyo5,29.5
same,SPOT peptide array binding signal intensity,AgNbp2,1630
same,SPOT peptide array binding signal intensity,AgRvs167,162
same,SPOT peptide array binding signal intensity,AgSho1,2150
same,SPOT peptide array binding signal intensity,AgSla1-D1-D2,74.2
same,SPOT peptide array binding signal intensity,AgSla1-D3,73.9
same,SPOT peptide array binding signal intensity,CaAbp1-D1,448
same,SPOT peptide array binding signal intensity,CaAbp1-D2,305
same,SPOT peptide array binding signal intensity,CaBbc1,487
same,SPOT peptide array binding signal intensity,CaBem1-D1,666
same,SPOT peptide array binding signal intensity,CaBzz1-D1,1170
same,SPOT peptide array binding signal intensity,CaBzz1-D2,821
same,SPOT peptide array binding signal intensity,CaCyk3,107
same,SPOT peptide array binding signal intensity,CaFus1,7820
same,SPOT peptide array binding signal intensity,CaHof1,1.25
same,SPOT peptide array binding signal intensity,CaHse1,1570
same,SPOT peptide array binding signal intensity,CaLsb1,63.5
same,SPOT peptide array binding signal intensity,CaLsb4,477
same,SPOT peptide array binding signal intensity,CaMyo5,156
KKEKKPPKIPKKVYT,SPOT peptide array binding signal intensity,SpBzz1-D2,0.75
same,SPOT peptide array binding signal intensity,SpCyk3,≤ 0
same,SPOT peptide array binding signal intensity,SpHof1,1.75
same,SPOT peptide array binding signal intensity,SpHof1-2,1
same,SPOT peptide array binding signal intensity,SpHof1-3,6.25
same,SPOT peptide array binding signal intensity,SpHse1,1.5
same,SPOT peptide array binding signal intensity,SpLsb1,55
same,SPOT peptide array binding signal intensity,SpLsb4,≤ 0
same,SPOT peptide array binding signal intensity,SpMyo1,3.25
same,SPOT peptide array binding signal intensity,SpNbp2,≤ 0
same,SPOT peptide array binding signal intensity,SpPex13,≤ 0
same,SPOT peptide array binding signal intensity,SpRvs167,8.33
same,SPOT peptide array binding signal intensity,SpSla1-D1-D2,4
same,SPOT peptide array binding signal intensity,SpSla1-D3,3.5
